# Measurements: PubChem BioAssay (NCATS)
# Values without a mark were called inactive. Inconclusive results are not listed. Entries that show only a call come without a potency. Calls of active or inactive are those of the source. The call rests on the fitted dose curve; in most records, active means well fitted curve in the direction sought with a large enough effect; inconclusive means small, poorly fitted or top-dose-only effect, or another doubt; inactive means no such curve, though single readings can be large; an effect the other way counts as inactive or inconclusive.
# Columns and labels:
# [1] = molecular target: Glutathione peroxidase 1 (Homo sapiens) (UniProt P07203); assay: Primary qHTS Assay for Inhibitors of Recombinant Selenoprotein Glutathione Peroxidase 1 (GPX1) (AID 1845191); further: nearly all actives have a fitted effect of over 65% in size
# Method in brief: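 GPX1 10 nM, GR 100 nM, GSH 1 mM, NADPH 0.5 mM, CHP 0.5 mM (final). 30-min cpd preincubation, RT. Ex340/Em450 read t=0, t=15 min.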
# [2] = molecular target: Luciferin 4-monooxygenase (Photinus pyralis) (UniProt P08659); assay: Primary firefly luciferase (FLuc) qHTS assay for identification of artifact compounds. (AID 1845220); further: nearly all actives have a fitted effect of over 60% in size; on activity change, negative = inhibition: series mostly up to about 54 µM
# Method in brief: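 In this counter-screen for luciferase artifacts, test compounds met substrate (10 uM each luciferin and ATP) before 10 nM enzyme started the reaction. Light output was measured 5 min later.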
# [3] = system: Nanoluciferase (engineered Oplophorus gracilirostris luciferase); assay: Primary Nanoluciferase (NLuc) qHTS assay for identification of artifact compounds. (AID 1845222); further: potency means the concentration at half of the fitted maximal effect;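 on activity, negative = inhibition: NLuc secreted into diluted conditioned medium of S16 cells; series mostly up to about 54 µM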
# Method in brief: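 Using secreted nanoluciferase in S16 culture medium (0.22 um filtered, 1:55 dilution), compounds were preincubated 15 min at RT. Signal was generated with Nano-Glo reagent (1:100) over 5 min.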
# [4] = Primary fluorescence-based thiol-reactive (MSTI) qHTS assay for identification of artifact compounds. (AID 1845221); further: nearly all actives have a fitted effect of over 65% in size; further: potency means the concentration at half of the fitted maximal effect;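 on activity change, negative = thiol reactive: series mostly up to about 54 µM; thiol-reactive compounds lower the probe fluorescence signal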
# Method in brief: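 Thiol-reactive compounds detected by quenching of 4 uM MSTI fluorescence (525/598 nm) after 1 h room-temperature dark incubation in PBS pH 7.4, 2% DMSO. qHTS titration; percent inhibition Hill-fitted against Acetyl-MSTI/MSTI controls.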
# Chain of Glutathione peroxidase 1 (Homo sapiens) (P07203 whole entry, looked up): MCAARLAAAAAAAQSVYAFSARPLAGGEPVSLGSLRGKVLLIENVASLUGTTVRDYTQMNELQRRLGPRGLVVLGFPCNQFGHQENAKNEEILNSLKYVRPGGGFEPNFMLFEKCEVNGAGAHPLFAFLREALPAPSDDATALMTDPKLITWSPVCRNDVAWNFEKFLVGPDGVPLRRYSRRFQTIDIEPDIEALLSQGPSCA
SMILES,Potency [1],Potency [2],Potency [3],Potency [4],"activity change, negative = inhibition [2]","activity change, negative = thiol reactive [4]","activity, negative = inhibition [3]"
C[C@@]12CC3(S(=O)(=O)O)OC(O1)[C@]1(COC(=O)c4ccccc4)[C@H]3C[C@]21O[C@@H]1O[C@H](CO)[C@@H](O)[C@H](O)[C@H]1O,inactive,inactive,inactive,,,,
CC[C@H]1OC(=O)[C@H](C)C(=O)[C@H](C)[C@@H](OC2O[C@H](C)C[C@H](N(C)C)[C@H]2O)[C@@H](C)C[C@@H](C)C(=O)/C=C/[C@]1(C)O (some centres undefined),inactive,inactive,inactive,inactive,,,
COc1cc2c(cc1O)CC(O)(CO)C(CO)C2c1ccc(OC2OC(CO)C(O)C(O)C2O)c(OC)c1 (centres undefined),inactive,inactive,inactive,10.3 µM (active),,,
CCOC(=O)CSc1nc2c(sc3ccccc32)c(=O)n1CCCN1CCCC1,inactive,inactive,inactive,inactive,,,
CC1OC(OC2C(OC3C(O[C@H]4CC[C@@]5(C)C(CC[C@]6(C)C5CC=C5C7CC(C)(C)CC(O)[C@]7(C)CC[C@]56C)C4(C)C)OC(C(=O)O)C(O)C3O)OCC(O)C2O)C(O)C(O)C1O (some centres undefined),inactive,,,,4.47% [at 11.6 µM],167% [at 11.5 µM],4.85% [at 11.6 µM]
CC1=CCC(O)C2(C)CCC3C(C)C(=O)OC3C12 (centres undefined),inactive,inactive,inactive,inactive,,,
CC(C)NC(=O)c1ccc(C#Cc2ccncc2)cn1,inactive,inactive,inactive,inactive,,,
COc1ccc2[nH]c(S(=O)Cc3ncc(C)c(OC)c3C)nc2c1 (centres undefined),inactive,inactive,inactive,11.9 µM (active),,,
CCC(C)/C=C(C)/C=C/C1=CC2=CC(=O)C(C)(O)C(OC(C)=O)C2CO1 (centres undefined),inactive,inactive,inactive,,,,
O=C(NCCN1CCCC1)c1cc(-c2ccc(CN3CCOCC3)cc2)nc2ccc(F)cc12,inactive,inactive,inactive,inactive,,,
CC(CCO)CCC1C2(C)CCCC(C)(C)C2CC[C@@]1(C)O (some centres undefined),inactive,inactive,inactive,inactive,,,
COc1cc(O)cc2c1C(=O)OC(C)C2 (centres undefined),inactive,inactive,inactive,inactive,,,
CCC(C)/C=C(C)/C=C/C1=CC2=C(Cl)C(=O)C(C)(OC(C)=O)C(=O)C2=CN1CCCCC(N)C(=O)O (centres undefined),inactive,inactive,inactive,0.653 µM (active),,,
O=C(C1OC1/C=C/c1ccc2c(c1)OCO2)N1CCCCC1 (centres undefined),inactive,inactive,inactive,inactive,,,
C=CC(C)(O)CC/C=C(\C)C1CC=C(C)C(=O)O1 (centres undefined),inactive,inactive,inactive,,,,
COc1ccc(S(=O)(=O)Nc2nc(-c3cccc([N+](=O)[O-])c3)cs2)cc1OC,inactive,inactive,9.53 µM (active),1.19 µM (active),,,
C/C(=C\CCC(C)CCO)C(=O)OC[C@H]1O[C@@H](O[C@@H]2OC=C(C(=O)O)[C@H]3CC[C@](C)(O)[C@@H]23)C(O)[C@@H](O)C1O (some centres undefined),inactive,inactive,inactive,2.32 µM (active),,,
COc1ccc([C@H]2OC[C@H]3[C@@H]2CO[C@@H]3c2ccc(O[C@@H]3O[C@H](CO)C(O)[C@H](O)[C@H]3O)c(OC)c2)cc1OC (some centres undefined),inactive,inactive,inactive,inactive,,,
Cc1cn2cc(CC(=O)N3CCC4(CC3)CN(Cc3ccc(-n5nccn5)cc3Cl)C4)nc2s1,inactive,,inactive,inactive,,,
CC(C)c1ccc2c(c1)CCC1[C@](C)(C(=O)O)CCC[C@]21C (some centres undefined),inactive,,inactive,inactive,,,
CC1=CC(=O)[C@]2(O[C@@H]3O[C@@H](C)[C@H](O)[C@@H](O)[C@H]3O)C=CO[C@@H](O[C@@H]3O[C@H](CO)[C@@H](O)[C@H](O)[C@H]3O)[C@H]12,inactive,inactive,inactive,5.82 µM (active),,,
